Pf growth 48h = P. falciparum growth inhibition at 48 hours (one generation); P. falciparum luciferase growth in erythrocytes, 48 h; Potency, µM (top dose mostly 28.7 µM), for inactives: at the top dose activity change, negative = inhibition, usual class: inhibitors; 5.9% of 310,000 active; also: potency is read from the fitted curve at half-maximal effect; % is scaled to controls: 0 for no effect and ±100 for the full control effect
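A one-generation exposure of luciferase-tagged malaria parasites in RPMI 1640/Albumax erythrocyte culture, 37 C and 5% CO2. Inhibition is inferred from decreased luminescence after adding detection reagent.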
Shiga toxin inh = inhibitors of Shiga toxin in Vero cells | Vero cells, Shiga toxin protein synthesis inhibition reporter | inhibition, % at 38.7 µM | 9.2% of 290,000 active | AID 2315; in the data active = inhibition mostly above about 28%, no sharp cut-off; inactive = mostly below about 43%; also: 0% is about no effect
NS1 inh = inhibitors of influenza NS1 protein function; 0.4% of 270,000 active; Potency, µM (doses to about 46.1 µM), for inactives: at the highest dose activity, positive = more growth; AID 2326; calls by dose curve; also: potency is read from the fitted curve at half-maximal effect; actives are rising curves; nearly all actives have a fitted effect of over 50% in size
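Growth recovery, yeast-based: influenza A NS1 expressed in S. cerevisiae causes slow growth, and suppressors are detected by OD600. The parent strain without NS1 is used as positive control.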
Pf growth 96h = inhibits malaria parasite growth, 96 h. P. falciparum luciferase reporter growth, 96 h. Potency, µM (top dose mostly 28.7 µM), without a hit: top-dose activity change, negative = inhibition, hits mostly inhibitors. 6.9% of 320,000 active; also: potency is read from the fitted curve at half-maximal effect; % is scaled to controls: 0 for no effect and ±100 for the full control effect
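Erythrocytes infected with luciferase-expressing P. falciparum were dispensed at 2% hematocrit and 0.05% parasitemia (final), then incubated with compounds 96 hours at 37 C in 5% CO2. Luminescence after detection reagent addition reported growth.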
Cycloheximide cs = counter-screen for Shiga toxin inhibitors: cycloheximide protein synthesis inhibition; AID 2314; 12% of 300,000 active; cell reporter, cycloheximide protein synthesis inhibition counterscreen; max response, %; in the data active = max response mostly above about 13%, no sharp cut-off; inactive = mostly below about 14%; also: read at 38.3 µM for the half of the compounds with a filed dose; 0% is about no effect
An asterisk follows results filed as active; ? = inconclusive; nt = no result shown. An excerpt weighted towards active compounds, which were near 21% of everything screened. Unless noted, calls follow the shape of the dose curve; as a rule, active = well fitted inhibition curve with a large enough effect; inconclusive = small, poorly fitted or top-dose-only effect, or another doubt; inactive = no such curve, though single readings can be large or run the other way.

SMILES | Pf growth 48h | Shiga toxin inh | NS1 inh | Pf growth 96h | Cycloheximide cs
COc1ccc(NC(=O)Cn2c(=O)oc3cc(S(=O)(=O)N4CCCC4)ccc32)c(OC)c1 | 3.3% | 4.6 | -9.3% | 6.57µM* | -2.2
O=C(Nc1nc2c(F)cc(F)cc2s1)C1CCN(C(=O)c2ccc(F)cc2)CC1 | 91.4% | nt | nt | 117.3% | nt
Cc1c(C(=O)NCC2CCCO2)oc2ccc(Br)cc12 (configuration not stated) | 70.6% | nt | nt | 95.7% | nt
COc1cc(/C=N/N2CCOCC2)ccc1OCc1ccccc1 | 0.0% | 36.0 | -8.6% | -2.1% | 16.3*
Cn1c(=O)oc2cc(S(=O)(=O)N3CCC(C(=O)NCc4cccs4)CC3)ccc21 | nt | -6.9 | 4.5% | ? | -3.7
COc1cc(S(=O)(=O)N2CCC(c3nc4ccccc4s3)CC2)ccc1S(=O)(=O)NC1CCCC1 | ? | 1.0 | 2.8% | 9.28µM* | 0.4
O=C(OCc1c(Cl)nc2sccn12)c1cc2c(s1)CCCC2 | 24.3% | -9.3 | -72.9% | ? | -0.7
CSc1nsc(SC)c1NC(=O)OCc1ccccc1 | 5.5% | 45.4 | -32.9% | ? | 22.4*
Cc1noc(C(=O)Nc2ccc(F)cc2F)c1Cl | 73.6% | 43.6 | -3.3% | 57.1% | 31.3*
Cc1n[nH]c(C)c1CCN(C)Cc1cn(C)nc1-c1ccc2c(c1)OCCO2 | 28.4% | -9.9 | 5.4% | 1.31µM* | -1.7
COc1ccc(C(=O)N2N=C(c3ccc(NS(C)(=O)=O)cc3)CC2c2cccs2)cc1 (configuration not stated) | ? | 20.2 | -6.1% | 9.1% | 5.7
Cc1cccc(OCCCn2c(=O)oc3ccccc32)c1 | 33.1% | 50.5* | -31.0% | 34.2% | 22.3*
CC1Cc2cc(/C(O)=C3\C(=O)C(=O)N(CCN(C)C)C3c3ccccc3F)ccc2O1 (configuration not stated) | 9.4% | 77.1* | -16.3% | 19.9% | 17.5*
COc1ccc(-n2ccc(-c3nn(-c4cccc(C(F)(F)F)c4)ccc3=O)n2)cc1 | 7.38µM* | -13.7 | 17.0% | 3.29µM* | 0.0
CCc1ccc(NC(=O)CNC(=O)c2nn(-c3ccc(OC)cc3)c(=O)c3ccccc23)cc1 | ? | -1.5 | 2.2% | -2.8% | -4.4
CCOc1ccccc1CN1CCNC(=O)C1CC(=O)NCc1nccn1CC (configuration not stated) | -21.0% | -9.1 | 0.0% | 1.3% | 6.2
COC(=O)c1ccc(NC(=O)Nc2ccccc2F)cc1 | 93.9% | 114.7* | -49.2% | ? | 39.8*
CCCNCc1cc(OC)c(OCC(=O)Nc2ccccc2)cc1Br | ? | -11.1 | -4.3% | -15.6% | 10.4
O=C1OCCC1Sc1nnnn1-c1ccc(Cl)cc1 (configuration not stated) | 72.0% | 3.6 | -0.6% | ? | -2.2
CCOc1cccc(C2/C(=C(\O)c3ccc4c(c3)OCCO4)C(=O)C(=O)N2Cc2ccncc2)c1 (configuration not stated) | 107.6% | -2.9 | -5.5% | ? | -4.3
Cc1ccc(C(=O)CC(=O)c2ccc(C)cc2O)cc1 | -61.5% | 86.9* | -5.8% | 7.38µM* | 39.2*
CN(C)c1ccc(/C=N/NC(=O)CN2CCN(c3ccc(F)cc3)CC2)cc1 | 24.7% | 0.9 | -6.4% | 27.0% | 0.7
N#CC1=C2SCCN2C(=O)C(C#N)C12CCCCC2 (configuration not stated) | -7.8% | -11.7 | -14.6% | 2.08µM* | 3.6
Cc1ccc(CNC(=O)NC2CCCCC2)cc1 | nt | 55.5* | 0.0% | -19.0% | 16.0*
Cn1c(SCc2c(F)cccc2Cl)nnc1-c1cccs1 | -22.8% | 68.3* | -9.9% | ? | 27.8*
SMILES | Pf growth 48h | Shiga toxin inh | NS1 inh | Pf growth 96h | Cycloheximide cs
O=C(NCCCn1ccnc1)c1ccc(OCC(F)(F)F)cc1 | 31.3% | 0.3 | 0.7% | 17.5% | 3.8
Cc1ccccc1NC(=O)c1cc([N+](=O)[O-])ccc1NCCN1C(=O)CCC1=O | -20.0% | 30.6 | -0.3% | ? | -1.9
CCCCOC(=O)c1ccc(NC(=O)c2nn(C)cc2Br)cc1 | ? | 79.4* | 3.7% | ? | 29.9*
CCOC(=O)N1CCc2c(sc3ncn(Cc4ccc(F)cc4)c(=O)c23)C1 | 10.4µM* | 18.0 | -2.2% | 5.86µM* | -3.8
OCCC1CN(CC(c2ccccc2)c2ccccc2)CCN1C1CCCC1 (configuration not stated) | ? | 10.5 | 1.5% | ? | -2.2
O=c1ccn(-c2cccc(C(F)(F)F)c2)nc1-c1ccn(-c2ccccc2F)n1 | ? | -16.4 | 2.1% | 5.86µM* | -5.1
CC(CCc1ccc(O)cc1)NC(c1ccccc1)c1ccc(Cl)cc1 (configuration not stated) | 9.28µM* | -24.7 | 9.6% | ? | -3.9
O=C(O)c1cc2ccccc2c2cc(Br)ccc12 | ? | 7.4 | -43.6% | 42.6% | -5.5
O=S(=O)(c1ccc(F)cc1)N1CCCN(c2nccc(C(F)(F)F)n2)CC1 | -13.4% | 1.2 | -4.6% | -9.9% | -0.8
Cc1ccc(-c2nn3cnnc3c3ccccc23)cc1 | -15.4% | -13.8 | nt | -26.9% | 7.1
COC(=O)c1ccc(-c2nc(-c3ccc(Br)o3)no2)cc1 | nt | 29.9 | 0.3% | -14.5% | 20.6*
CC1(C)CNc2cc(N)ccc2S1 | 43.8% | 37.9 | nt | 211.9% | 19.6
O=C(Nc1ccccc1F)Nc1ccccc1Br | 43.0% | 68.5* | -3.2% | -19.1% | 25.4*
O=C(Nc1ccc(Cl)cc1)Nc1ccccc1CC[N+](=O)[O-] | 11.7µM* | 40.7* | nt | ? | 24.3
CCN(CC)c1nc2ccccc2n(Cc2cccc(OC)c2)c1=O | ? | -4.6 | -28.1% | 1.47µM* | 3.7
O=C(NCC1CCCO1)c1nnc(Cc2ccc(F)cc2)o1 (configuration not stated) | 26.7% | -12.4 | -14.7% | ? | -2.7
Cc1ccccc1NC(=O)Cc1ccccc1 | 1.4% | -0.9 | -1.7% | ? | -2.5
Cc1ccc(-n2ccc(-c3nn(-c4ccccc4)ccc3=O)n2)cc1 | ? | -6.7 | nt | 7.38µM* | -5.5
O=C(NC(=S)Nc1ccc(CN2CCOCC2)cc1)c1ccc(-c2cccc(Cl)c2)o1 | ? | -2.2 | -20.1% | -20.1% | 0.8
c1ccc(OCc2noc(CN3CC[C@@H]4CCCC[C@H]4C3)n2)cc1 | 17.7% | -4.1 | -9.5% | 13.1µM* | -2.6
CCc1noc(C)c1C(=O)N(CC)CC(=O)Nc1cc(Cl)ccc1C | -12.0% | nt | nt | -23.4% | nt
COc1ccc(S(=O)(=O)Nc2ccc(S(=O)(=O)Nc3nccs3)cc2)cc1 | 5.22µM* | 1.3 | -11.9% | 14.8% | -1.2
CCN(CC(=O)NCc1cccs1)C(=O)c1cccc(S(=O)(=O)NC)c1 | ? | nt | nt | 7.3% | nt
COc1ccc(/C=C/C(=O)Nc2nonc2NC(C)=O)cc1 | 54.7% | 17.9 | -2.7% | ? | 9.2
COC(=O)c1cc(NC(=O)Cc2ccc(OC)cc2)cc(C(=O)OC)c1 | ? | 22.7 | 5.7% | nt | -2.5
O=C(CN1CCCC1)Nc1nc(-c2ccc3c(c2)CCN3C(=O)c2ccccc2F)cs1 | 14.7µM* | 31.0 | 2.9% | ? | 20.0*
CCn1ncc(/C=N\NC(=O)COc2ccccc2)c1C | 13.6% | 67.2* | 1.4% | 8.7% | 8.7
O=C(Nc1ccc(CN2CCOCC2)cc1)c1ccc(-c2cccc(Cl)c2)o1 | 1.47µM* | 29.5 | -12.8% | ? | 18.5
CC1=C(C(=O)N2CCOCC2)C(c2ccccc2F)C2=C(CCCC2=O)N1 (configuration not stated) | 13.0% | -5.1 | 2.8% | nt | 5.8
O=C(c1ccccc1F)N1CCc2ccccc21 | 2.9% | -16.8 | -8.8% | 14.5% | -0.3

Screening results from PubChem BioAssay.
